Reference: PubChem BioAssay (NCATS)
Several values for one entry are separate records, joined by “and”; a condition that tells them apart may be missing. Equal entries are not always repeated. Inconclusive results are not listed. Entries that show only a call come without a potency. A number with no mark means an inactive call. Activity calls are given as the source filed them. Calls follow the shape of the dose curve; as a rule, active = well fitted curve in the direction sought with a large enough effect; inconclusive = small, poorly fitted or top-dose-only effect, or another doubt; inactive = no such curve, though single readings can be large; an effect the other way counts as inactive or inconclusive.

Legend:
[1] = target: Rap guanine nucleotide exchange factor 3 (Homo sapiens) (UniProt O95398); experiment: Confirmatory qHTS for agonist of cAMP-regulated guanine nucleotide exchange factor 3 (EPAC1) (AID 1645881);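 also: EPAC1 catalysed release of BODIPY-GDP from Rap1B seen as fluorescence loss; nearly all actives have a fitted effect of over 75% in size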
Rap guanine nucleotide exchange factor 3 (Homo sapiens), sequence (O95398 whole entry, looked up): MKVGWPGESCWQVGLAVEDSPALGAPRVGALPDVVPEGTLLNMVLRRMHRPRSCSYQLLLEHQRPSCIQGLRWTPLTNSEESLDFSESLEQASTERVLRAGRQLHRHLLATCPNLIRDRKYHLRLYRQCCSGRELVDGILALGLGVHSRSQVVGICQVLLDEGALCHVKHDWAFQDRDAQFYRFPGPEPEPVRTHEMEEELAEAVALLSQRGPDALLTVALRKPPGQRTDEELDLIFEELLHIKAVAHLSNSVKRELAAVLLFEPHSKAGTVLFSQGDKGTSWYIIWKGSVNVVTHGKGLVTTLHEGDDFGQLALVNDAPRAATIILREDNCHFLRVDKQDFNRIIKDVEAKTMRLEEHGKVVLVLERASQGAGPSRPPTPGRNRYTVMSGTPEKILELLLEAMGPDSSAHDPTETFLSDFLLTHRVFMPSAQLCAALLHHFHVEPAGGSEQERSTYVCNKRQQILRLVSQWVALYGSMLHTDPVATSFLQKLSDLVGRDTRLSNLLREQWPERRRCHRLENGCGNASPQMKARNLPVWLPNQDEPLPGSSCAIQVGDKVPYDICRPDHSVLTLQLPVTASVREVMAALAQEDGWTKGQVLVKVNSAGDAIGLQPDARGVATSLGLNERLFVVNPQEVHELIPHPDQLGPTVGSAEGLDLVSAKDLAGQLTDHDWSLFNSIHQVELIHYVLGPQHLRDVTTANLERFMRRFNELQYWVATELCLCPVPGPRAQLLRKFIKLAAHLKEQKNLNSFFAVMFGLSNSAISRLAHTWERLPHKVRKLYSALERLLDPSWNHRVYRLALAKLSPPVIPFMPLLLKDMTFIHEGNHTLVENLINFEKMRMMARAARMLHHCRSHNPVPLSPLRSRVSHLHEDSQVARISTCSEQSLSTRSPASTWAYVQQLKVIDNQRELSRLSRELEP

[2] = target: Rap guanine nucleotide exchange factor 4 (Homo sapiens) (UniProt Q8WZA2); experiment: Confirmatory qHTS for agonist of cAMP-regulated guanine nucleotide exchange factor 4 (EPAC2) (AID 1645884);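 also: nucleotide exchange releases bodipy-GDP from Rap1 and this lowers its fluorescence; nearly all actives have a fitted effect of over 65% in size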
Rap guanine nucleotide exchange factor 4 (Homo sapiens), sequence (Q8WZA2 whole entry, looked up): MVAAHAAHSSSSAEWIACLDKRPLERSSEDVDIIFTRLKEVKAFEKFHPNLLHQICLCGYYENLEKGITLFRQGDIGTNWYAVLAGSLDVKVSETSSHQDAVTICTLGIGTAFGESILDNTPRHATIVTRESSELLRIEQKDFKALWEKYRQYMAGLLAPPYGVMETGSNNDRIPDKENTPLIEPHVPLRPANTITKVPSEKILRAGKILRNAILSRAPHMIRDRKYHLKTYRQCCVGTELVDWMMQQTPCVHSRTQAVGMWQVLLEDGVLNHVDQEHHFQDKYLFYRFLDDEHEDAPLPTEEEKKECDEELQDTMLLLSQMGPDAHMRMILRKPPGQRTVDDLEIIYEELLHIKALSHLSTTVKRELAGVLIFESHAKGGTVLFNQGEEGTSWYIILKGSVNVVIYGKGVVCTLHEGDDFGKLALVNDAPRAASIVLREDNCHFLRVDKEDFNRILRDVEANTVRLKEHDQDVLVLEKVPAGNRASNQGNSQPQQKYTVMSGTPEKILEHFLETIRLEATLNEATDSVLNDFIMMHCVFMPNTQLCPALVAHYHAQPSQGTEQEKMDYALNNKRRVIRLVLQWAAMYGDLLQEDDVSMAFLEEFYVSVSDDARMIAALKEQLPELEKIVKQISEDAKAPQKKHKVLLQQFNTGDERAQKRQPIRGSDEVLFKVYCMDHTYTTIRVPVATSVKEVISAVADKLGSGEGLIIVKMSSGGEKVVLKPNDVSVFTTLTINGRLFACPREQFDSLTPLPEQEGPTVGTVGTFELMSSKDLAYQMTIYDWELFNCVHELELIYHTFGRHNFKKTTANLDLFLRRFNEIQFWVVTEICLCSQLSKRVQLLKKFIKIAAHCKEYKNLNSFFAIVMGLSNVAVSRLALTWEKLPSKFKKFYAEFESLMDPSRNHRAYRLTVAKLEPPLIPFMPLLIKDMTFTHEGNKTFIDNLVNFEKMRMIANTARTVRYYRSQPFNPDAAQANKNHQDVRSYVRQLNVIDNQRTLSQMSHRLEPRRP

[3] = target: Rap guanine nucleotide exchange factor 4 (Homo sapiens) (UniProt Q8WZA2); experiment: Confirmatory qHTS for antagonist of cAMP-regulated guanine nucleotide exchange factor 4 (EPAC2) (AID 1645885); also: nearly all actives have a fitted effect of over 25% in size; also: potency is read from the fitted curve at half-maximal effect
[4] = target: Rap guanine nucleotide exchange factor 3 (Homo sapiens) (UniProt O95398); experiment: Counterscreen qHTS for antagonist of cAMP-regulated guanine nucleotide exchange factor 3 (EPAC1) (AID 1645888);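 also: fluorescence loss as bound BODIPY-GDP is released from Rap1B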
Method in brief: (§1)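 Rap1B–BODIPY-GDP (250 nM) with 50 uM GDP; compounds pin-transferred to 9.74 nM–152 uM final (activator) or from 7.32 nM upwards (inhibitor). Fluorescence Ex/Em 480/540 nm read at 5 and 30 min, then after adding cAMP or buffer, at room temperature.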

[5] = target: Rap guanine nucleotide exchange factor 3 (Homo sapiens) (UniProt O95398); experiment: Counterscreen qHTS for agonist of cAMP-regulated guanine nucleotide exchange factor 3 (EPAC1) (AID 1645889); also: nearly all actives have a fitted effect of over 40% in size; also: potency is read from the fitted curve at half-maximal effect
Method in brief: as §1

COc1ccc(S(=O)(=O)Nc2ccc3cn[nH]c3c2)cc1C
Potency [1]: inactive | Potency [2]: inactive | Potency [3]: 67.5 µM (active) | Potency [4]: inactive | Potency [5]: inactive

Cc1ccccc1CN(C)CC(=O)Nc1c(C)cccc1C(C)C
Potency [1]: inactive | activation [2]: 7.02% [at 17.1 µM, percent relative to cAMP agonist control] | Potency [3]: inactive | activity change, negative = inhibition [4]: -6.66% [at 30.8 µM] | activation [5]: -4.69% [at 30.8 µM]

CC1=Nc2ccccc2N=C(NC(=O)/C=C/C(=O)O)C1c1ccccc1 (stereo not given)
Potency [1]: inactive | Potency [2]: inactive | Potency [3]: 0.0675 µM (active) | Potency [4]: inactive | Potency [5]: inactive

CCC(CC)c1nnc(NC(=O)CSCc2c(C)noc2C)s1
Potency [1]: inactive | Potency [2]: inactive | Potency [3]: inactive | Potency [4]: inactive | Potency [5]: inactive

O=C(CCN1C(=O)S/C(=C\c2ccc(Cl)cc2)C1=O)Nc1ccc(C(=O)O)cc1
Potency [1]: inactive | Potency [2]: inactive | Potency [3]: inactive | Potency [4]: inactive | Potency [5]: inactive

CC(=O)Nc1ccc(NC(=O)CNC(=O)COc2ccccc2)cc1
Potency [1]: inactive | activation [2]: 14.1% [at 17.1 µM, percent relative to cAMP agonist control] | Potency [3]: inactive | activity change, negative = inhibition [4]: 1.2% [at 30.8 µM] | activation [5]: -0.338% [at 30.8 µM]

COc1ccc(-c2cnnc(N/N=C/c3ccc(O)c(O)c3)n2)cc1
Potency [1]: inactive | Potency [2]: inactive | Potency [3]: inactive | Potency [4]: inactive | Potency [5]: inactive

CCCC(=O)OCCNc1cc(SCc2ccco2)c2nonc2c1[N+](=O)[O-]
Potency [1]: inactive | activation [2]: 4.83% [at 17.1 µM, percent relative to cAMP agonist control] | Potency [3]: inactive | activity change, negative = inhibition [4]: 14.3% [at 30.8 µM] | activation [5]: 26.5% [at 30.8 µM]

COc1ccc(C(C)(NC(C)=O)c2nc(-c3cc(F)cc(F)c3)cs2)cc1 (stereo not given)
Potency [1]: inactive | activation [2]: 0% [at 17.1 µM, percent relative to cAMP agonist control] | Potency [3]: inactive | activity change, negative = inhibition [4]: -9.04% [at 30.8 µM] | activation [5]: 15% [at 30.8 µM]

Cn1cc(S(=O)(=O)Nc2cccc(F)c2)c(=O)n(C)c1=O
Potency [1]: inactive | activation [2]: 0% [at 17.1 µM, percent relative to cAMP agonist control] | Potency [3]: inactive | activity change, negative = inhibition [4]: -13.5% [at 30.8 µM] | activation [5]: -7.11% [at 30.8 µM]

Cc1cccc(NC(=O)COC(=O)c2c(-c3ccccc3)noc2C)c1
Potency [1]: inactive | activation [2]: 4.55% [at 17.1 µM, percent relative to cAMP agonist control] | Potency [3]: inactive | activity change, negative = inhibition [4]: -6.85% [at 30.8 µM] | activation [5]: 24.2% [at 30.8 µM]

CCc1c(O)cc(=O)n(-c2ccccc2)c1-c1ccccc1
Potency [1]: inactive | Potency [2]: inactive | Potency [3]: 84.9 µM (active) | Potency [4]: inactive | Potency [5]: inactive

CCOc1cc(/C=C/c2cc(C(=O)O)c3ccccc3n2)ccc1OC
Potency [1]: inactive | activation [2]: -3.6% [at 17.1 µM, percent relative to cAMP agonist control] | Potency [3]: inactive | activity change, negative = inhibition [4]: 8.54% [at 30.8 µM] | activation [5]: 6.45% [at 30.8 µM]

O=C1/C(=C/c2cccc(F)c2)SC(=S)N1NS(=O)(=O)c1ccccc1
Potency [1]: inactive | Potency [2]: inactive | Potency [3]: inactive | Potency [4]: inactive | Potency [5]: inactive

CC(/C=C1\SC(=S)N(CCC(=O)Nc2cccc(C(=O)O)c2)C1=O)=C\c1ccccc1
Potency [1]: inactive | activation [2]: 9.03% [at 17.1 µM, percent relative to cAMP agonist control] | Potency [3]: inactive | activity change, negative = inhibition [4]: 19.7% [at 30.8 µM] | activation [5]: 16.2% [at 30.8 µM]

CC(=O)c1sc2nc(-c3ccco3)ccc2c1N
Potency [1]: inactive | Potency [2]: inactive | Potency [3]: inactive | Potency [4]: inactive | Potency [5]: inactive

CC(C)C[C@H](NC(=O)C1(c2ccccc2)CCN(C(=O)OC(C)(C)C)CC1)C(=O)N1CCC[C@H]1C(=O)O
Potency [1]: inactive | Potency [2]: inactive | Potency [3]: inactive | Potency [4]: inactive | Potency [5]: inactive

Cc1ccc(S(=O)(=O)NC(=O)c2ccc(-c3ccc(C)c4ccccc34)o2)cc1
Potency [1]: inactive | Potency [2]: inactive | Potency [3]: inactive | Potency [4]: inactive | Potency [5]: inactive

Cc1cc2nc(-c3ccc(SCc4ccccn4)nc3)[nH]c2cc1C
Potency [1]: inactive | activation [2]: 4.1% [at 17.1 µM, percent relative to cAMP agonist control] | Potency [3]: inactive | activity change, negative = inhibition [4]: 1.95% [at 30.8 µM] | activation [5]: 19.2% [at 30.8 µM]

CN(CC(=O)Nc1ccc(Cl)c(C(F)(F)F)c1)C(=O)Cc1c[nH]c2ccccc12
Potency [1]: inactive | activation [2]: 5.51% [at 17.1 µM, percent relative to cAMP agonist control] | Potency [3]: inactive | activity change, negative = inhibition [4]: -15.4% [at 30.8 µM] | activation [5]: 36.2% [at 30.8 µM]

COC(=O)c1c(SC)nc2ccccc2c1OCc1ccc(C)cc1
Potency [1]: inactive | Potency [2]: inactive | Potency [3]: inactive | Potency [4]: inactive | Potency [5]: 17.8 µM (active)

CCCCOc1cccc(C2C(C(=O)c3ccc(C)o3)=C(O)C(=O)N2c2nnc(C)s2)c1 (stereo not given)
Potency [1]: inactive | Potency [2]: inactive | Potency [3]: inactive | Potency [4]: inactive | Potency [5]: inactive

CCCCC(CC)COC1(c2ccccc2)OC(=O)c2ccccc21 (stereo not given)
Potency [1]: inactive | Potency [2]: inactive | Potency [3]: inactive | Potency [4]: inactive | Potency [5]: inactive

O=C(c1ccc2c(c1)CCCC2)N1CCN(c2nc3ccc(F)cc3s2)CC1
Potency [1]: inactive | Potency [2]: inactive | Potency [3]: inactive | Potency [4]: inactive | Potency [5]: inactive

CCOc1cccc(CNc2ccc(O)cc2)c1OCc1ccccc1Cl
Potency [1]: inactive | Potency [2]: inactive | Potency [3]: inactive | Potency [4]: inactive | Potency [5]: 44.7 nM (active) and 79.4 µM (active)

O=C(O)CN1C(=O)/C(=C\c2cc([N+](=O)[O-])ccc2OCc2ccccc2Cl)SC1=S
Potency [1]: inactive | activation [2]: 2.47% [at 17.1 µM, percent relative to cAMP agonist control] | Potency [3]: inactive | activity change, negative = inhibition [4]: -20.4% [at 30.8 µM] | activation [5]: 29.5% [at 30.8 µM]

COc1ccccc1N1CCN(CC(O)COc2ccc(C)cc2C(C)(C)C)CC1 (stereo not given)
Potency [1]: inactive | Potency [2]: inactive | Potency [3]: inactive | Potency [4]: inactive | Potency [5]: inactive

CSc1cccc(NC(=O)Cn2nnc(C(=O)NCCc3ccccc3)c2N)c1
Potency [1]: inactive | Potency [2]: inactive | outcome [3]: inactive [at 12.7 µM] | Potency [4]: inactive | Potency [5]: inactive

CC(C)C[C@H]1CNC(=O)C(=O)N1C[C@@H]1CCCN1C[C@H](Cc1ccc(O)cc1)N1C[C@H](Cc2ccccc2)N(CC2CCCCC2)C(=O)C1=O
Potency [1]: inactive | Potency [2]: inactive | Potency [3]: 47.8 µM (active) | Potency [4]: inactive | Potency [5]: inactive

CC1(Cc2cc(Cl)ccc2C(F)(F)F)C(=O)Nc2cc(F)ccc21 (stereo not given)
Potency [1]: inactive | activation [2]: 5.2% [at 17.1 µM, percent relative to cAMP agonist control] | Potency [3]: inactive | activity change, negative = inhibition [4]: -15.8% [at 30.8 µM] | activation [5]: 12.6% [at 30.8 µM]

Cc1ccc2nc(-c3ccco3)c(Cc3cccc(Cl)c3)n2c1
Potency [1]: inactive | activation [2]: 2.28% [at 17.1 µM, percent relative to cAMP agonist control] | Potency [3]: inactive | activity change, negative = inhibition [4]: -5.77% [at 30.8 µM] | activation [5]: 14.3% [at 30.8 µM]

N#Cc1c(NC(=O)C2CC=CCC2C(=O)O)sc2c1CCCCCC2 (stereo not given)
Potency [1]: inactive | activation [2]: -2.41% [at 17.1 µM, percent relative to cAMP agonist control] | Potency [3]: inactive | activity change, negative = inhibition [4]: -15.2% [at 30.8 µM] | activation [5]: 6.58% [at 30.8 µM]

CCc1ccc(N=C2NC(=O)/C(=C/c3cc(Br)c(OCC(=O)O)c(OC)c3)S2)cc1
Potency [1]: inactive | activation [2]: -6.04% [at 17.1 µM, percent relative to cAMP agonist control] | Potency [3]: inactive | activity change, negative = inhibition [4]: -19.5% [at 30.8 µM] | activation [5]: 15.5% [at 30.8 µM]

COC1=C(Nc2ccc(O)cc2)C(=O)c2ccccc2C1=O
Potency [1]: inactive | activation [2]: 5% [at 17.1 µM, percent relative to cAMP agonist control] | Potency [3]: inactive | activity change, negative = inhibition [4]: 4.79% [at 30.8 µM] | activation [5]: 25.2% [at 30.8 µM]

CC(=O)Nc1ccc(S(=O)(=O)Nc2nc3ccccc3nc2-n2ccc(=NC(=O)c3ccccc3)cc2)cc1
Potency [1]: inactive | activation [2]: -0.645% [at 17.1 µM, percent relative to cAMP agonist control] | Potency [3]: inactive | activity change, negative = inhibition [4]: -23.7% [at 30.8 µM] | activation [5]: 5.94% [at 30.8 µM]

CCOC(=O)Cc1csc(NC(=O)COc2ccc3ccccc3c2)n1
Potency [1]: inactive | activation [2]: 9.25% [at 17.1 µM, percent relative to cAMP agonist control] | Potency [3]: inactive | activity change, negative = inhibition [4]: 5.57% [at 30.8 µM] | activation [5]: 21.1% [at 30.8 µM]

Cc1ccc(C)c(Nc2cc(C)nc(-c3ccccc3O)n2)c1
Potency [1]: inactive | activation [2]: 10% [at 17.1 µM, percent relative to cAMP agonist control] | Potency [3]: inactive | activity change, negative = inhibition [4]: -8.51% [at 30.8 µM] | activation [5]: 7.83% [at 30.8 µM]

CCCCN(Cc1ccccc1)C(=O)c1oc(=O)c2ccccc2c1-c1ccc(C)cc1
Potency [1]: inactive | Potency [2]: inactive | Potency [3]: inactive | Potency [4]: inactive | Potency [5]: inactive

O=C(O)c1cc(-c2ccc(/C=C3/SC(=S)N(Cc4ccccc4)C3=O)o2)ccc1Cl
Potency [1]: inactive | activation [2]: -8.48% [at 17.1 µM, percent relative to cAMP agonist control] | Potency [3]: inactive | activity change, negative = inhibition [4]: -11.2% [at 30.8 µM] | activation [5]: 7.37% [at 30.8 µM]
